According to the supplement of paper PMC10849652:
The full data set covers some 8,800 targets. This sample favours those with a hit. About 0.5% of all pairs of compound and target were hits. A number with no mark means an inactive call.

Legend:
Test in all cases: log2 fold change, soluble protein after heating vs DMSO (PISA); higher = thermal stabilisation; K562 lysate, 10 uM; active = over 0.2 and 3.5 SD of the protein, either way, in both replicates (recomputed)
vemurafenib = compound: CCCS(=O)(=O)Nc1ccc(F)c(C(=O)c2c[nH]c3ncc(-c4ccc(Cl)cc4)cc23)c1F [vemurafenib]
Method in brief: (§1)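 Soluble protein was defined as the supernatant remaining after 21,000xg for 90 min, following pooling of heated aliquots and adjustment to 0.5% NP-40 at 4°C. Before that, crude K562 extract at 1 mg/mL protein in PBS pH 7.4 with 1 mM MgCl2 was treated with 10 μM compound for 30 min and heated for 3 min across 48°C-58°C. Quantification used TMTpro 16plex LC-MS/MS with channel sums equalised, and values are log-two fold changes in thermal stability relative to solvent controls from duplicates.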

[1] = compound: CCCS(=O)(=O)Nc1ccc(F)c(C(=O)c2c[nH]c3ncc(Cl)cc23)c1F
Method in brief: as §1

barasertib = compound: CCN(CCCOc1ccc2c(Nc3cc(CC(=O)Nc4cccc(F)c4)[nH]n3)ncnc2c1)CCOP(=O)(O)O [barasertib]
Method in brief: as §1

[2] = compound: CC[C@@H]1C(=O)N(C)c2cnc(Nc3ccc(C(=O)NC4CCN(C)CC4)cc3OC)nc2N1C1CCCC1
Method in brief: as §1

volasertib = compound: CC[C@@H]1C(=O)N(C)c2cnc(Nc3ccc(C(=O)N[C@H]4CC[C@H](N5CCN(CC6CC6)CC5)CC4)cc3OC)nc2N1C(C)C [volasertib]
Method in brief: as §1

[3] = compound: CCn1c(C(=O)N(C2CC2)C2CC2)cc2c3c(ncn3C)c(Nc3cc(C)n(C)n3)nc21
Method in brief: as §1

[4] = compound: CCn1cc(-c2ccnc3[nH]c(-c4cccc(CN(C)C)c4)cc23)c(-c2ccc(NC(=O)N(C)C)cc2)n1
Method in brief: as §1

[5] = compound: CN1CCC(CNc2ccc3ncc(-c4cccc(OC(F)(F)F)c4)n3n2)CC1
Method in brief: as §1

saracatinib = compound: CN1CCN(CCOc2cc(OC3CCOCC3)c3c(Nc4c(Cl)ccc5c4OCO5)ncnc3c2)CC1 [saracatinib]
Method in brief: as §1

sotrastaurin = compound: CN1CCN(c2nc(C3=C(c4c[nH]c5ccccc45)C(=O)NC3=O)c3ccccc3n2)CC1 [sotrastaurin]
Method in brief: as §1

Sequence of UniProt O15031 (O15031 whole entry, looked up): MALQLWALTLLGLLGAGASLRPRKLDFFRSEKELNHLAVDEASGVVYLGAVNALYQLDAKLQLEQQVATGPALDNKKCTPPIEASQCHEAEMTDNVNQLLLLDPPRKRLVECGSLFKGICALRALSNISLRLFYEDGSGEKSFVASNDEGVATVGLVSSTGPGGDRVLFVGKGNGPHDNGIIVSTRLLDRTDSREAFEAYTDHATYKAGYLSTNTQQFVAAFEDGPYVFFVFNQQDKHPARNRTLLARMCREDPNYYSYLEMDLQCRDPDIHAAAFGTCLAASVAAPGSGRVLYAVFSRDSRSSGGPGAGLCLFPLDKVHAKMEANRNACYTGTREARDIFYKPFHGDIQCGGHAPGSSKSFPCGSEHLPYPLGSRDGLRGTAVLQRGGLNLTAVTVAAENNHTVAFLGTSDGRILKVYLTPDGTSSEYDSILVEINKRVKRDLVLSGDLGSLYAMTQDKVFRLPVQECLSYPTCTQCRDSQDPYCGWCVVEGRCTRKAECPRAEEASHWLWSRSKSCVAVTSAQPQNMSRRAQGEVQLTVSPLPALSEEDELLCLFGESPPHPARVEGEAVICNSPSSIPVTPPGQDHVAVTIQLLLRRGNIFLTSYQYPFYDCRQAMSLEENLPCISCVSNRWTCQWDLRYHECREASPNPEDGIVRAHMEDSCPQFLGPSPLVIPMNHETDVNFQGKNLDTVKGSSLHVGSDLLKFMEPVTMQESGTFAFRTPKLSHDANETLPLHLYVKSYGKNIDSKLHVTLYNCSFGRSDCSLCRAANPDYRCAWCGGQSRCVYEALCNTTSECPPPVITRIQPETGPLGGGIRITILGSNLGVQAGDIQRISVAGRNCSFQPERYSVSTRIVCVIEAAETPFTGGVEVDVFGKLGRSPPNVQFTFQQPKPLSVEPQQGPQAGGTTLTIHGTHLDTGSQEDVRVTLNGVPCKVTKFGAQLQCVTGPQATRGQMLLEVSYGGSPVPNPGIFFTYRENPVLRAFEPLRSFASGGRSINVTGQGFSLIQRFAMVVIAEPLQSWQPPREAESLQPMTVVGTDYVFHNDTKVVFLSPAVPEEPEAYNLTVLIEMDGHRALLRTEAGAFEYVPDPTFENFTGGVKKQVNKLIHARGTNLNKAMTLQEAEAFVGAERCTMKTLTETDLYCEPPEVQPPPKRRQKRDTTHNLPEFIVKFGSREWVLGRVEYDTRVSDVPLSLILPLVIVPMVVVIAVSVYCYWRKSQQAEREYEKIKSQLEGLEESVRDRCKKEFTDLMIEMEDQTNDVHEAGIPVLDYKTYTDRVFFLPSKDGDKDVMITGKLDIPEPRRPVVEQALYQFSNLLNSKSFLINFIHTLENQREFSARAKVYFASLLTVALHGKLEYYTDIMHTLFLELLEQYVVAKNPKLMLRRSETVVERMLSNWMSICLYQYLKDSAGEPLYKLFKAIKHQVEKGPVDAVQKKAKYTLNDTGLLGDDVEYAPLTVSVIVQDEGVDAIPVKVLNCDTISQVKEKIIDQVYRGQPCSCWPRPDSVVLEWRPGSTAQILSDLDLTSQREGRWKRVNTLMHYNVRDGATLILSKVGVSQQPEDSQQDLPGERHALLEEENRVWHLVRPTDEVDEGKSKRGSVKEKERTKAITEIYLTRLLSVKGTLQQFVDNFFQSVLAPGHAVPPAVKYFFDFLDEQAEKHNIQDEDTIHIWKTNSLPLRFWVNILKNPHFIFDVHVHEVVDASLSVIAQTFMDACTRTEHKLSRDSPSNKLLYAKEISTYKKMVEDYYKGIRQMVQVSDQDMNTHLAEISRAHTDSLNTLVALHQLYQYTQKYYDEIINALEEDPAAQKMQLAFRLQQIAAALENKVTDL
Sequence of UniProt Q13442 (Q13442 whole entry, looked up): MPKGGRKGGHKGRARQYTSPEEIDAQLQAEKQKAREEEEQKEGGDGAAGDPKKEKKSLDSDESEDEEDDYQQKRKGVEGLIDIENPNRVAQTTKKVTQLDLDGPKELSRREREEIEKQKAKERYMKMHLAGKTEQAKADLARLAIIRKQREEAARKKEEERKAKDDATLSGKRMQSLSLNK
Sequence of UniProt Q8WUM4 (Q8WUM4 whole entry, looked up): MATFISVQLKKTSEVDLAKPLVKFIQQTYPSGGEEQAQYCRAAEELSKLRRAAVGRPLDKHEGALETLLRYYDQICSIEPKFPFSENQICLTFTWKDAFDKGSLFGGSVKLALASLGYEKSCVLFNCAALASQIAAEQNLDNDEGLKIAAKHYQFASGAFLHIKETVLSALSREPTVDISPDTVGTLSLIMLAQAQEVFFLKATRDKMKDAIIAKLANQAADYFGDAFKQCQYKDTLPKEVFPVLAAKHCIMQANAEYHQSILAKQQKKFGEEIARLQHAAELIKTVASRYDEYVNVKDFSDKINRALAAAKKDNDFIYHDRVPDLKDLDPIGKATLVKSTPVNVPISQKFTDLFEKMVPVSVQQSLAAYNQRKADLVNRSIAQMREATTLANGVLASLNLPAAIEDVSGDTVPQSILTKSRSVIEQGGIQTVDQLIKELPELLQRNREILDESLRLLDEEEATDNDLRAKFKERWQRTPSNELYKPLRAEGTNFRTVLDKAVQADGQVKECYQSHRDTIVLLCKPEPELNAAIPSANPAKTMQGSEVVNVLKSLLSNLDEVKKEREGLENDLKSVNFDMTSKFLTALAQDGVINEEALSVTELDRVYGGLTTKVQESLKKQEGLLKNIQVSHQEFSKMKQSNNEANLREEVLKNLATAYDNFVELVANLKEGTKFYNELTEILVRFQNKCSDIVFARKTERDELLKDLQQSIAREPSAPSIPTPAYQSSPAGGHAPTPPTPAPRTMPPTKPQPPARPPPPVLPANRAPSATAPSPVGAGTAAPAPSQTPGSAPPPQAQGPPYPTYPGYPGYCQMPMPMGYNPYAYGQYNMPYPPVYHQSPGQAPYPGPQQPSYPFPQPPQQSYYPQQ
Sequence of UniProt Q9BTU6 (Q9BTU6 whole entry, looked up): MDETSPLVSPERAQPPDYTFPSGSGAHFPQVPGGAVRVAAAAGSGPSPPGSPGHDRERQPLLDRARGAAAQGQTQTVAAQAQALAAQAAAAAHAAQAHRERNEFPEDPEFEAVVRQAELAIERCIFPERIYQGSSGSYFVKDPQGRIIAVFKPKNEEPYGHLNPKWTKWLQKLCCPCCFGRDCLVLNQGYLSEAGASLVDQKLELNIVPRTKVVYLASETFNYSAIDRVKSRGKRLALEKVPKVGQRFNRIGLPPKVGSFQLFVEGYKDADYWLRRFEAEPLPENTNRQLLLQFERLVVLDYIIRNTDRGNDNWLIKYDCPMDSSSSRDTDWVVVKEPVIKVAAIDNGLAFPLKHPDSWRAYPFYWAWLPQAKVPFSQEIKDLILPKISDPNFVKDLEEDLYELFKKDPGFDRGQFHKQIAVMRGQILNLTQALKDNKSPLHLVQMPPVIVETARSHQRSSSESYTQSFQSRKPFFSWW
Sequence of UniProt P0CAP2 (P0CAP2 whole entry, looked up): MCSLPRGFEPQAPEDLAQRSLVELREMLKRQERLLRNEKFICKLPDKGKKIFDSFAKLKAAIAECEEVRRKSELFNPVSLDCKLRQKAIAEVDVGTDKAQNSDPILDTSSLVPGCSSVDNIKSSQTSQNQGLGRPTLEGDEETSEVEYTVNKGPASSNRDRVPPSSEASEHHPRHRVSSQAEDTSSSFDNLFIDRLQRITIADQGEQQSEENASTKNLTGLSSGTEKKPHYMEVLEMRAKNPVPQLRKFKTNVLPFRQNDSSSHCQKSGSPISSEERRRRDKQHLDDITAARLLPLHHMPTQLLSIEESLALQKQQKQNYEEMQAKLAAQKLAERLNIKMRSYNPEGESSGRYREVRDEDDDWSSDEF
Sequence of UniProt P07737 (P07737 whole entry, looked up): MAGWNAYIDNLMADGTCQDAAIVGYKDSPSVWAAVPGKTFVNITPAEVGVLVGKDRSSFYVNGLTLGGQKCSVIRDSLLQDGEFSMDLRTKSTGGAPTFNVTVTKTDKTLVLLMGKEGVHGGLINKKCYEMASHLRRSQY
Sequence of UniProt Q8IZ21 (Q8IZ21 whole entry, looked up): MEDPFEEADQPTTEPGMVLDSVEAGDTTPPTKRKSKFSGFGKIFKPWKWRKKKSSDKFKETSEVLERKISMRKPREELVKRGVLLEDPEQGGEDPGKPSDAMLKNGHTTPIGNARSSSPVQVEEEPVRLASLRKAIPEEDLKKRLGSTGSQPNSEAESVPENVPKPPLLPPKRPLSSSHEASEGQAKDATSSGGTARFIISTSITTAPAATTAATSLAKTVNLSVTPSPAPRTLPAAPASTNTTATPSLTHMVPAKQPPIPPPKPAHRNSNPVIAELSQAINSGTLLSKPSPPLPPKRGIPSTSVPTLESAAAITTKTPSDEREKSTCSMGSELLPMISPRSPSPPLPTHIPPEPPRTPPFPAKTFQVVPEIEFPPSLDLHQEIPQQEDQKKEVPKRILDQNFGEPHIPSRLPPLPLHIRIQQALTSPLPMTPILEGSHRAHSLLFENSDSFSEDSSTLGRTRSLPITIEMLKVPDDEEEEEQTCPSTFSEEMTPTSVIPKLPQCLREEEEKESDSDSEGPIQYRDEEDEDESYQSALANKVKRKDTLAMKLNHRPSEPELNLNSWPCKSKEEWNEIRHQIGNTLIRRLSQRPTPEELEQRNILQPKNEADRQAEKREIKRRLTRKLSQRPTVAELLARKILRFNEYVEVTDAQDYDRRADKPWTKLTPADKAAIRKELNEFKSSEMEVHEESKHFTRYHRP
Sequence of UniProt P49642 (P49642 whole entry, looked up): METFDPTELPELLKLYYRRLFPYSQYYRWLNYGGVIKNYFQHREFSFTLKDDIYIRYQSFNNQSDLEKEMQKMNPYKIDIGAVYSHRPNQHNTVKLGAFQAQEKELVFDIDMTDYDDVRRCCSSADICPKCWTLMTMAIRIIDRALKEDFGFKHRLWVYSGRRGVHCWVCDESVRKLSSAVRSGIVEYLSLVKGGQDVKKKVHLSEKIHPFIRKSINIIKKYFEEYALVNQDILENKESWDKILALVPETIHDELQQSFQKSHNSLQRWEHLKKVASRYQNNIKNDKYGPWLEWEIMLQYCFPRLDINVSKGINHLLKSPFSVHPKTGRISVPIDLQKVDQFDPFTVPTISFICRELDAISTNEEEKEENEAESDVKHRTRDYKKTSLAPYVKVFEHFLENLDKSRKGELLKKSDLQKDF

| Target | log2 fold change (vemurafenib) | log2 fold change [1] | log2 fold change (barasertib) | log2 fold change [2] | log2 fold change (volasertib) | log2 fold change [3] | log2 fold change [4] | log2 fold change [5] | log2 fold change (saracatinib) | log2 fold change (sotrastaurin) |
| --- | --- | --- | --- | --- | --- | --- | --- | --- | --- | --- |
| PFKFB4 (UniProt Q16877) | 0.021 | 0.005 | 0.087 | 0.015 | -0.068 | -0.011 | 0.014 | 0.007 | 0.077 | 0.043 |
| PTK2B (UniProt Q14289) | 0.001 | -0.03 | -0.013 | 0.118 | 0.022 | -0.044 | 0.001 | 0.107 | 0.019 | 0.033 |
| PRIM1 (UniProt P49642) | -0.036 | 0.022 | 0.031 | -0.089 | -0.069 | 0.062 | -0.008 | -0.029 | -0.002 | 0.007 |
| PPIL2 (UniProt Q13356) | 0.012 | 0.015 | 0.035 | -0.013 | -0.06 | 0 | -0.023 | 0.016 | -0.032 | 0.024 |
| PHKB isoform 3 (UniProt Q93100) | -0.043 | -0.007 | 0.04 | 0.022 | -0.034 | 0.009 | -0.146 | 0.138 | 0.019 | -0.014 |
| PDCD6IP isoform 2 (UniProt Q8WUM4) | -0.018 | -0.005 | -0.008 | -0.036 | -0.022 | 0.032 | 0.071 | -0.054 | 0.011 | 0.003 |
| PI4K2A (UniProt Q9BTU6) | -0.025 | 0.037 | 0.041 | -0.009 | -0.027 | 0.004 | 0.019 | 0.042 | -0.037 | 0.102 |
| POLR2M (UniProt P0CAP2) | 0.014 | 0.02 | 0.021 | -0.108 | -0.024 | 0.008 | -0.055 | 0.067 | -0.007 | 0.041 |
| PDCD4 (UniProt Q53EL6) | 0.014 | 0.02 | 0.024 | -0.023 | -0.03 | 0.029 | -0.029 | -0.013 | 0.009 | 0.001 |
| PLXNB2 (UniProt O15031) | 0.011 | -0.007 | 0.008 | 0.051 | -0.021 | -0.003 | -0.043 | -0.019 | 0.005 | 0.024 |
| PI4K2B (UniProt Q8TCG2) | -0.003 | -0.006 | 0.023 | 0.07 | -0.032 | -0.062 | 0.081 | 0.121 | -0.009 | 0.132 |
| PDAP1 (UniProt Q13442) | -0.026 | -0.01 | -0.064 | 0.069 | 0.04 | -0.043 | -0.267 (active) | 0.159 | -0.002 | -0.02 |
| POMP (UniProt Q9Y244) | -0.022 | 0.001 | -0.034 | 0.039 | -0.007 | -0.028 | 0.065 | -0.061 | 0.056 | -0.064 |
| POLR2F (UniProt P61218) | 0.077 | -0.018 | 0.034 | -0.043 | 0.036 | 0.078 | 1.25 (active) | -0.211 | -0.042 | 0.02 |
| PRAME (UniProt P78395) | 0.028 | -0.012 | 0.003 | -0.086 | -0.009 | 0.017 | -0.058 | 0.011 | 0 | 0.018 |
| PHKA1 (UniProt P46020) | -0.021 | 0.009 | 0.089 | 0.044 | -0.074 | 0.074 | -0.067 | 0.079 | -0.009 | -0.019 |
| PPCDC (UniProt Q96CD2) | 0.1 | 0.003 | 0.066 | 0.047 | 0.006 | 0.008 | -0.342 | 0.165 | 0.018 | 0.038 |
| PPIE (UniProt Q9UNP9) | 0.026 | -0.043 | -0.042 | 0.044 | 0.018 | -0.003 | -0.25 (active) | 0.143 | -0.01 | 0.067 |
| PPP2CA (UniProt P67775) | 0.061 | -0.008 | -0.012 | 0.032 | -0.012 | 0.02 | 0.13 | 0.049 | 0.039 | -0.047 |
| PPIL3 (UniProt Q9H2H8) | 0.048 | -0.017 | 0.099 | -0.004 | -0.007 | 0.027 | 0.067 | 0.021 | 0.004 | -0.03 |
| PUS3 (UniProt Q9BZE2) | 0.083 | 0.036 | 0.074 | -0.058 | -0.007 | 0.071 | 0.193 | -0.195 | 0.018 | 0.052 |
| PHACTR4 isoform 2 (UniProt Q8IZ21) | 0.011 | 0.011 | -0.008 | 0.065 | 0.023 | -0.003 | 0.836 (active) | -0.178 | 0 | 0.013 |
| PLA2G4B isoform 6 (UniProt P0C869) | 0.05 | 0.069 | 0.002 | 0.144 | 0.018 | -0.191 | 0.034 | -0.014 | 0.101 | -0.168 |
| PHKA2 (UniProt P46019) | -0.065 | 0.053 | 0.072 | 0.059 | 0.021 | 0.024 | 0.009 | -0.084 | 0.002 | -0.058 |
| PIK3CB (UniProt P42338) | -0.079 | 0.001 | 0.011 | 0.314 | -0.025 | -0.07 | -0.02 | 0.427 | -0.03 | 0.158 |
| PWP1 (UniProt Q13610) | -0.09 | 0.019 | 0.012 | -0.032 | -0.004 | -0.023 | 0.62 (active) | -0.039 | 0.01 | -0.021 |
| PTK2 (UniProt Q05397) | 0.017 | -0.091 | -0.015 | 0.352 | 0.145 | 0.044 | -0.001 | 0.056 | -0.023 | 0.039 |
| PRKCSH (UniProt K7ELL7) | 0.089 | 0.02 | -0.037 | 0.186 | -0.04 | 0.013 | 0.217 | -0.008 | -0.011 | -0.015 |
| PFN1 (UniProt P07737) | -0.01 | -0.01 | 0.012 | 0.02 | 0.015 | 0.02 | -0.02 | 0.028 | -0.004 | -0.005 |
| PTPN1 (UniProt P18031) | 0.04 | -0.005 | 0.042 | -0.029 | -0.04 | 0.033 | -0.061 | -0.03 | 0.022 | 0.069 |
